Results from PubChem BioAssay (NCI).
The panel holds about 83,000 compounds, 20% with a hit somewhere; the sample as a whole holds those more often.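 Method: cells in 96-well plates; compound added at one concentration; 48 h incubation; percent growth measured; values under 10 scored active.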 Unmarked numbers belong to inactive results. Calls of active or inactive are those of the source.

How the values were obtained:
Experiment in all cases: NCI-60 one-dose screen, 48 h (100 = growth as untreated, 0 = no growth, -100 = all killed)
Settings in all cases: 10 µM unless noted
[1] = tested on: HCT-15 colon
[2] = tested on: HT29 colon
[3] = tested on: SNB-75 CNS
[4] = tested on: SNB-19 CNS
[5] = tested on: U251 CNS
[6] = tested on: PC-3 prostate
[7] = tested on: SK-MEL-5 melanoma
[8] = tested on: UACC-62 melanoma
[9] = tested on: LOX IMVI melanoma
[10] = tested on: SK-MEL-28 melanoma

Structure (SMILES) | growth [1] | growth [2] | growth [3] | growth [4] | growth [5] | growth [6] | growth [7] | growth [8] | growth [9] | growth [10]
CN1C(=O)/C(=C/c2ccc(C(=O)Nc3ncc(Cc4cccc(Cl)c4)s3)cc2)SC1=S | 35.3% | 61.1% | 73.6% | 73.5% | 65.2% | 73.3% | 25.7% | 20.4% | 22.7% | 63.4%
N#C/C(=C\C=C\c1ccc(-c2cc(Cl)ccc2Cl)o1)c1nc2ccccc2s1 | 102% | 108% | 77.1% | 92.2% | 107% | 93.2% | 97.5% | 83.1% | 90.9% | 118%
CCOc1c(OC)cc2c(c1O)C(=O)N[C@@H]1[C@@H](O)[C@@H](O)[C@H](O)C[C@@H]21 | 102% | 100% | 93.5% | 99% | 96.7% | 100% | 101% | 93.1% | 98.1% | 105%
C=C(C)[C@@H]1CC[C@]2(C)[C@H](CC=C3[C@@H]4CC(C)(C)CC[C@]4(CO)CC[C@]32C)[C@@]1(C)CCCN | -71.6% (active) | -52.8% (active) | 39.7% | 79.5% | -86.8% (active) | 21.3% | 55.4% | 98.8% | -97.2% (active) | -88.4% (active)
COc1cc(OC)c2sc(-c3ccc(-n4cncc4-c4cc(OC)c(OC)c(OC)c4)cc3)nc2c1 | 41.3% | 44.5% | 82.9% | 49.7% | 43.1% | 34.4% | 20.9% | 43.8% | 57.7% | 73%
CCOC(=O)C1=C(C)/C(=C\c2[nH]c(C)c(C(=O)OCC)c2C)N=C1C | 91.4% | 76.7% | 89.1% | 89.7% | 74.1% | 84.6% | 97.4% | 90.9% | 1.05% (active) | 88.3%
CCO/C=N/C1=C(C#N)C(c2ccc(F)cc2)c2sc3c(F)cccc3c2O1 (stereo not given) | 26% | 56.8% | 13.4% | 33.2% | 26.6% | 47.9% | 35.5% | 15.2% | 36% | 60.4%
CC(=O)OC[C@]12CC[C@@H]([C@@H](C)c3nnc(-c4ccncc4)o3)[C@@H]1[C@H]1CC[C@@H]3[C@@]4(C)CC[C@H](OC(C)=O)C(C)(C)[C@@H]4CC[C@@]3(C)[C@]1(C)CC2 | 77.5% | 63.8% | 103% | 82.7% | 64.1% | 33.5% | 74.3% | 58.2% | 77.2% | 92.8%
COc1ccc2[nH]cc(-c3nc(-c4c[nH]c5c(Cl)nccc45)cs3)c2c1 | -16.1% (active) | 15.8% | 54.1% | 63.9% | 17.5% | 31% | 55.6% | 52% | 13.2% | 42%
CCCCC#Cc1c(I)n(C)c(=O)[nH]c1=O | -92.5% (active) | -75.3% (active) | 82.6% | 99.7% | 2.73% (active) | 60.2% | 62.5% | -13.5% (active) | -63.7% (active) | -85.6% (active)
CCCCNC(=O)Oc1ccc(/C(=C(/C)Cc2ccc(OC)cc2)c2ccc(OCCN3CCCCC3)cc2)cc1 | 32.3% | 2.86% (active) | 64.8% | 77.1% | 54.7% | 59% | 57% | 67.7% | 70.4% | 78.2%
CCN(CC)CCN1C(=O)c2c(c(C)c3c(oc4ccc(O)cc43)c2C)C1=O | 10.5% | 67.9% | 94.3% | 24.7% | -23.8% (active) | 49.7% | 77.2% | 56.6% | -94.1% (active) | 72.2%
CC1C=CC(OC(=O)C(C)(O)CCC(O)(C(=O)OC2CC(O)C(C(C)C)CC2(C)O)C(C)C)(C(C)C)CC1 (stereo not given) | -68.5% [4.63 µM] (active) | -39.6% [4.63 µM] (active) | -45.9% [4.63 µM] (active) | -75% [4.63 µM] (active) | -94.2% [4.63 µM] (active) | -84.9% [4.63 µM] (active) | -99.8% [4.63 µM] (active) | -88.9% [4.63 µM] (active) | -88.4% [4.63 µM] (active) | -96.9% [4.63 µM] (active)
COc1ccc(-c2nn(-c3ccccc3)cc2/C=C/C(=O)NNC(=O)Nc2ccc(C)cc2)cc1 | 97.1% | 101% | 96.5% | 88.5% | 94.3% | 89.6% | 96.5% | 89.3% | 97.6% | 115%
O=C(CN1CCN(c2cc3c(cc2F)c(=O)c(C(=O)O)cn3C2CC2)CC1)N/N=C/c1ccco1 | 102% | 104% | 87.9% | 99.7% | 96.7% | 93.5% | 94.5% | 93.5% | 90.8% | 97.9%
CCN(CC)CCCN1C(=O)c2c(c(C)c3c(oc4ccc(OC)cc43)c2C)C1=O | 94.9% | 90.9% | 109% | 94.4% | 96.4% | 97.4% | 75.1% | 102% | 96.9% | 94.1%
CC1(C)N=C(N)N=C(N)N1c1ccc(CCCCc2ccccc2)c(Cl)c1 | 20.5% | -11.2% (active) | 18.3% | 21.4% | 3.58% (active) | 6.3% (active) | -76.1% (active) | 8.84% (active) | 8.69% (active) | 25.2%
C=Cc1cnc(Nc2ccc(OC)cc2)nc1NCCCNC(=O)C1CCC1 | 35.7% | 8.04% (active) | -5.11% (active) | 57.5% | 29% | 64.2% | 37.5% | 82.3% | 20.4% | 80.3%
O=C(Nc1ccc(Br)cc1)C1=NCCCCN1 | 62.2% | 86% | 88.6% | 97.3% | 91.6% | 74.4% | 93.3% | 58.8% | 35.5% | 114%
COc1cc(C(=O)n2nc(N3CCOCC3)c3cc(-n4cccc4)ccc32)cc(OC)c1OC | 17.6% | 62.4% | 49.8% | 75.2% | 68.7% | 38% | 64.3% | 73.1% | 88.7% | 72.7%
CC1=CCC(OC(=O)C(C)(C)CC(O)(C(C)O)C(O)C2(C)C=CC(Cc3ccc(C(C)C)cc3)(C(C)C)CC2)(C(C)C)CC1 (stereo not given) | 101% | 103% | 72.5% | 98.2% | 96.7% | 96.8% | 99.6% | 86.3% | -50.6% (active) | 100%
CCN(CC)CCN1C(=O)c2cccc3c(/C=C/CN4C(=O)c5cccc6cccc(c56)C4=O)ccc(c23)C1=O | 95.8% | 103% | 91.2% | 96% | 105% | 86.6% | 94.3% | 99.8% | 96.6% | 109%
Nc1ncnc2c1N=C(c1ccc3c(c1)OCO3)CC(c1cccc(Nc3ccnc4cc(C(F)(F)F)ccc34)c1)N2 (stereo not given) | 70.8% | 69.6% | 76.9% | 77.3% | 37.4% | 75.6% | 84.6% | 87.1% | 51.8% | 101%
O=c1ccc(=O)n(-c2nc(-c3ccc([N+](=O)[O-])cc3)cs2)[nH]1 | 96% | 55.6% | 92% | 96.1% | 95.6% | 98.6% | 95.6% | 90.7% | 98.5% | 105%
Cc1cccc2c1C[C@@]1(C2=O)C(c2ccc(C(C)(C)C)cc2)=NOS1=O (stereo not given in full) | 72.1% | 98.1% | 101% | 93.5% | 88.2% | 68.8% | 90.3% | 73.8% | 76.6% | 110%
C=C(C)[C@@H]1CCC[C@]2(C(=O)O)CC[C@]3(C)[C@@H](CC[C@@H]4[C@@]5(C)C/C(=C/c6ccncc6)C(=O)C(C)(C)[C@@H]5CC[C@]43C)[C@@H]12 | 5.49% (active) | 14.8% | 52.6% | 46.1% | 17% | 27.4% | 10.6% | 26.8% | -9.49% (active) | 48.4%
